Screens as filed in PubChem BioAssay.
TDP1 block = qHTS Assay for Inhibitors of Tyrosyl-DNA Phosphodiesterase (TDP1); recombinant TDP1, AlphaScreen DNA substrate cleavage; Potency, µM (top dose mostly 130 µM), inactives show at the highest dose activity change, negative = inhibition, most hits filed as inhibitors; actives 0.28% (n = 350,000); AID 485290, 2010; further: potency means the concentration at half of the fitted maximal effect; nearly all actives have a fitted effect of over 40% in size
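Enzyme-compound mixtures sat 15 min at room temperature, followed by a 5 min reaction with 15 nM final substrate and 10 min with AlphaScreen beads. Recombinant human Tdp1 was used at 1 nM final.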
FEN1 inh = qHTS Assay for the Inhibitors of Human Flap endonuclease 1 (FEN1); Potency, µM (titrated, usually from 114 µM), inactives show at the highest dose activity change, negative = inhibition, most hits filed as inhibitors; P39748; AID 588795, 2011; actives 0.35% (n = 390,000); Recombinant FEN1 flap cleavage, fluorescence, 15 min; further: potency means the concentration at half of the fitted maximal effect; nearly all actives have a fitted effect of over 65% in size
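Recombinant FEN1 (10 nM) was preincubated with pin-transferred compounds for 15 min at room temperature, then flap DNA substrate (50 nM final) was added. Plates were read at 0 and 15 min, and normalized concentration–response data were fitted to a four-parameter Hill equation.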
PGK inhibitor = qHTS Assay to Find Inhibitors of Phosphoglycerate Kinase. Phosphoglycerate kinase, glycosomal (Trypanosoma brucei brucei), P07378. PGK/GAPDH coupled, Kinase-Glo luminescence, 60 min. Potency, µM (highest dose often 57.5 µM), for the others: top-dose activity change, negative = inhibition, most hits filed as inhibitors. actives 0.043% (n = 380,000). AID 602233, 2012; further: potency means the concentration at half of the fitted maximal effect; nearly all actives have a fitted effect of over 60% in size
Target sequence (P07378 whole entry, looked up): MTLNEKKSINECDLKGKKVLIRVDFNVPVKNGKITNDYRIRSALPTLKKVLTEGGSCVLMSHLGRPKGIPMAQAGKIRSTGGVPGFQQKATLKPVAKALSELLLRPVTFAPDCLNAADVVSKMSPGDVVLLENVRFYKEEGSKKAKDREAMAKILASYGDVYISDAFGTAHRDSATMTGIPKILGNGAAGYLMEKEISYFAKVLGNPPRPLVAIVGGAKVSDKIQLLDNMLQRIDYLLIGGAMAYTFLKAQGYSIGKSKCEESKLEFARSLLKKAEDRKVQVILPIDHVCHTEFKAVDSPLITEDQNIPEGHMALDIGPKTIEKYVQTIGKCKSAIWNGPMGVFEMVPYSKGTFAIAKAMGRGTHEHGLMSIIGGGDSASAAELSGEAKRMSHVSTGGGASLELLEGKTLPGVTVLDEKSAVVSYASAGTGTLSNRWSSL
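Recombinant glycosomal PGK reaction used 1,3-bisphosphoglycerate generated in-well by GAPDH (100nM final) in 100mM TEA pH 7.6, 5mM MgCl2, 0.01% Tween-20. After 60 minutes at room temperature, ATP was read by Kinase-Glo Plus luminescence end-point.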
WRN inhibitor = qHTS for Inhibitors of WRN Helicase; Potency, µM (highest dose often 114 µM), for inactives: at the top dose activity change, negative = inhibition, actives largely listed as inhibitors; AID 651768, 2012; actives 0.46% (n = 360,000); WRN helicase unwinding, fluorescent forked duplex, kinetic; further: potency means the concentration at half of the fitted maximal effect; nearly all actives have a fitted effect of over 55% in size
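WRN at 20 nM final was preincubated with compound for 15 min at room temperature; reaction started with 100 nM forked duplex oligonucleotide carrying fluorophore and quencher plus 2 mM ATP (final). Unwinding followed kinetically by red fluorescence (ex 525/em 598 nm).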
Tb PFK inh = qHTS Assay to Find Inhibitors of T. brucei phosphofructokinase; T. brucei PFK, ADP-Glo luminescence; actives 0.17% (n = 330,000); Potency, µM (highest dose often 57.5 µM), inactives show at the top dose activity, negative = inhibition, hits mostly inhibitors;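 further: potency means the concentration at half of the fitted maximal effect; 0% = uninhibited 1x PFK enzyme wells and -100% = no-enzyme wells; nearly all actives have a fitted effect of over 60% in size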
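Compounds were pin-transferred as a titration series up to 57 uM into substrate buffer (0.5 mM F6P, 0.1 mM ATP, pH 8.0), then 1.25 nM PFK was added and reactions ran 45 min before ADP-Glo detection.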
PI5P4Ka inh = qHTS for Inhibitors of phosphatidylinositol 5-phosphate 4-kinase (PI5P4K) | Phosphatidylinositol 5-phosphate 4-kinase type-2 alpha (Homo sapiens), P48426 | PI5P4Kalpha enzyme, ADP-Glo luminescence, 60 min; active compounds read low | max response, % | actives 1.2% (n = 330,000) | AID 652105, 2013; active means max response of -50% or lower; inconclusive means between -30% and -50%; inactive means -30% or higher; further: value at the top dose of about 77 µM
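Single end-point luminescence (ADP-Glo) quantified ADP from PI5P4Kalpha turnover; ATP 5 microM final, 1 h at RT, 0.1% CHAPS and 0.28 mM EGTA in HEPES pH 7.4.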
ADP-Glo interf = qHTS for Inhibitors of PI5P4K: ADP-Glo counter assay; shares compounds with PI5P4Ka inh; ADP-Glo detection counter-screen, luciferase luminescence, no enzyme; Potency, µM (series often up to 76.9 µM), for inactives: top-dose activity change, negative = inhibition, actives largely listed as inhibitors; 1,100 tested, under 10 active
Starred values were filed as active, the others as inactive; i = inactive; ? = inconclusive; · = no result given; [ ] = another dose, or the depositor's remark. An excerpt weighted towards active compounds, which were near 1.5% of everything screened. Unless noted, the call rests on the fitted dose curve; in most records, active means well fitted curve in the direction sought with a large enough effect; inconclusive means small, poorly fitted or top-dose-only effect, or another doubt; inactive means no such curve, though single readings can be large; an effect the other way counts as inactive or inconclusive. Unless noted, on the % scale 0 is the no-effect control and ±100 the full control effect.

SMILES	TDP1 block	FEN1 inh	PGK inhibitor	WRN inhibitor	Tb PFK inh	PI5P4Ka inh	ADP-Glo interf
Cc1ccc(S(=O)(=O)N2CCCCCC2)cc1C(=O)Nc1cccnc1	2.9%	2.5%	-4.6%	-22.0%	0.7%	0.8	·
Cc1nc2c(nnn2Cc2ccccc2)c(=O)[nH]1	-4.6%	-15.2%	-6.4%	?	-8.7%	-87.7*	1.7%
O=C(COC(=O)C1CC2C=CC1C2)NCc1ccco1 (centres undefined)	28.2µM*	-23.8%	31.6µM*	?	?	-74.1*	-0.6%
Cc1nc2nc(NC(=O)c3ccc(C(C)(C)C)cc3)[nH]n2c(=O)c1Cl	4.7%	5.5%	-2.3%	·	·	·	·
COc1ccc(C(=O)Nc2ccc(S(=O)(=O)Nc3cc(C)nc(C)n3)cc2)cc1	·	15.3%	-6.3%	-2.4%	12.5%	4.3	·
c1ccc(CNc2nc(NCC3CC3)nc3cc(-c4ccccc4)sc23)cc1	·	·	·	-11.2%	·	·	-6.8%
CC1=C(C(=O)OCc2ccccc2)C(c2ccc(-c3ccccc3)cc2)NC(=O)N1CCCCCC(=O)O (centres undefined)	1.3%	-9.8%	-2.6%	-12.4%	-4.1%	-5.2	·
COc1cccc2cc(C(=O)N3CC(C)OC(C)C3)c(=O)oc12 (centres undefined)	·	19.3%	6.3%	1.8%	-4.3%	-3.9	·
Cc1nn(-c2ccc(F)cc2)c(Cl)c1/C=N/NC(=O)c1ccc(O)cc1	5.0%	-1.0%	8.7%	-21.3%	-0.9%	3.5	·
CC1=Nc2ccc(C)cc2/C1=C/c1c(N)n2oc(C)cc2nc1=O	0.0%	1.6%	-9.9%	-12.2%	-2.9%	-2.8	·
O=C(Nc1cc(S(=O)(=O)N2CCOCC2)ccc1O)c1ccc(NS(=O)(=O)c2ccc(Cl)s2)cc1	3.0%	-8.4%	7.0%	-16.7%	1.4%	-58.8*	2.9%
N#Cc1c(-c2ccccc2)nc(SCC(=O)Nc2nnc(C(F)(F)F)s2)[nH]c1=O	2.6%	-5.9%	-2.6%	-30.8%	-4.5%	-26.2	·
CCOC(=O)c1cccc(-c2ccc(C=O)o2)c1	-5.3%	-1.9%	0.7%	-24.1%	7.5%	2.3	·
O=c1cc(O)n(C2CCCCCC2)c(=O)[nH]1	·	4.9%	i	-0.3%	-2.7%	-20.2	·
Cc1nc(N)sc1-c1csc(Nc2cccc(C(=O)O)c2)n1	·	?	-8.6%	-12.8%[11.6 µM]	2.0%	-51.7*	-7.6%
CC(C)C[C@H](NC(=O)[C@@H](Cc1c[nH]c2ccccc12)NC(=O)[C@H](Cc1ccc(O)cc1)NC(=O)[C@H](CO)NC(=O)[C@H](Cc1c[nH]c2ccccc12)NC(=O)[C@H](Cc1cnc[nH]1)NC(=O)[C@@H]1CCC(=O)N1)C(=O)N[C@@H](CCCN=C(N)N)C(=O)N1CCC[C@H]1C(=O)NCC(N)=O	10.2%	·	·	·	·	·	·
Nc1cc(S(=O)(=O)N2CCN(S(=O)(=O)c3ccc4c(c3)OCCO4)CC2)ccn1	-3.1%	·	·	·	·	·	·
CCCCNc1ncnc2oc(-c3ccco3)c(-c3ccco3)c12	9.2%	?	·	·	·	·	·
COc1ccc(C(=O)N2CCC2(C)C(=O)O)cc1F (centres undefined)	·	·	·	1.7%	·	?	1.9%
Cc1cc(Nc2ccccc2C(=O)O)n2ncnc2n1	·	·	-2.4%	7.0%	·	·	0.8%
O=S(=O)(NCCC1=CCCCC1)c1cccc(S(=O)(=O)N2CCOCC2)c1	-2.9%	-3.1%	-2.6%	-27.5%	3.0%	-62.5*	-1.6%
COc1cccc(C2=NNC(=NCc3ccccc3)SC2)c1	8.3%	6.8%	i	-6.0%	1.1%	-0.1	·
